According to PubChem BioAssay AID485270 (The Scripps Research Institute Molecular Screening Center, 2010):
Among all 330,000 compounds or so, about 5,800 (1.8%) were called active. Cut-off read from the data, not from the text of the source: active = inhibition mostly above about 38% (no sharp cut-off); inactive = mostly below about 40%. What follows is part of a selection rich in actives, with near analogues and random picks from the rest.

Target: Orexin/Hypocretin receptor type 1 (Homo sapiens) (UniProt O43613)
Sequence (O43613 whole entry, looked up): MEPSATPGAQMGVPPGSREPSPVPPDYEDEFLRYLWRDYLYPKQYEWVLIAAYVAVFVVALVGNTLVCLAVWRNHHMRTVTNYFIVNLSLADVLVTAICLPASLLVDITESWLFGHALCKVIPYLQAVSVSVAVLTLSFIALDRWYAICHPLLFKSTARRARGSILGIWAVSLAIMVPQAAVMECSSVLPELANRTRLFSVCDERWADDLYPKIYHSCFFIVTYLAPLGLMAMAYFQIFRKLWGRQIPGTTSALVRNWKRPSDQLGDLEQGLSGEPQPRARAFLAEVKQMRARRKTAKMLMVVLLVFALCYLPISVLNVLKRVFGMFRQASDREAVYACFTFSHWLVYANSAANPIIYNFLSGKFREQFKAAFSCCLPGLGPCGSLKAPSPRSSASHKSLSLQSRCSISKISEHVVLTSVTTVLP
Assay: blocks the human orexin 1 receptor (AID 485270);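 note: 0% = agonist challenge alone and 100% = reference antagonist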
Conditions: OX1R-expressing cells, FRET antagonist read-out; at 6.6 µM; stronger effect = higher value

inhibition, active:
N#CC(=C1SC=CS1)c1nc(-c2ccccc2)cs1 105%
COc1ccc(N2C(=O)c3cccc4cccc(c34)C2=O)nn1 62.1%
Cc1oc2c(c1C(=O)N1CCOCC1)C(=O)c1ccccc1C2=O 90.1%
COc1ccc(OC)c(NC(=O)C2CCCN2S(=O)(=O)c2cccc3nsnc23)c1 (centres undefined) 44.2%
CN(CCO)S(=O)(=O)c1ccc2c(c1)C(=O)c1cc(S(=O)(=O)N(C)CCO)ccc1-2 57.6%
Cc1ccccc1-n1nnc2c(=O)oc3ccccc3c21 51.9%
Cc1ccc(-n2[nH]c(C)c(/C=N/N3C(=O)c4cccc5cccc(c45)C3=O)c2=O)cc1 67%
COc1ccc(C(=O)O/N=C(\N)c2ccccn2)cc1[N+](=O)[O-] 28.6%
Cc1cccc(C)c1NC(=O)CCS(=O)(=O)c1cccc2nsnc12 70.3%
CC(=O)Nc1ccc(Nc2c([N+](=O)[O-])cc(S(C)(=O)=O)cc2[N+](=O)[O-])cc1 98%
NS(=O)(=O)c1ccc(CNC(=O)c2ccc(Cl)cc2[N+](=O)[O-])cc1 70.7%
CCN(C(=O)CSc1ncnc2sccc12)c1c(N)n(Cc2ccccc2)c(=O)[nH]c1=O 42.3%
O=C(/C=C/c1ccco1)Nc1cccc(-c2nc3ccccc3[nH]2)c1 86.8%
Cc1sc(NC(=O)C2C3CCC(O3)C2C(=O)O)c(C(=O)OC(C)C)c1-c1ccc(Cl)cc1 (centres undefined) 76%
COc1cc(NC(=O)Nc2ccc(C)cc2)cc([N+](=O)[O-])c1 45.8%

inhibition, inactive:
CCOC(=O)C1CCN(c2ccc(C(=O)O)cc2[N+](=O)[O-])CC1 57.8%
Cc1noc(C)c1S(=O)(=O)N(C)C[C@H]1Oc2c(NC(=O)Nc3ccc4c(c3)OCO4)cccc2C(=O)N([C@H](C)CO)C[C@@H]1C 2.76%
Cc1ccc(CCNC(=O)C2CCN(S(=O)(=O)N3CCCC3)CC2)cc1 6.73%
Cc1ccc2c(c1)c1ncn(CCC3=CCCCC3)c(=O)c1n2C 18.4%
CCCC(CNC(=O)COC(=O)C1=NNC(=O)CC1)c1ccc(Cl)cc1Cl (centres undefined) 9.27%
O=C(NNS(=O)(=O)c1ccc([N+](=O)[O-])cc1)C1CCCCC1 34.2%
Cc1ccc(S(=O)(=O)Nc2ccc3c(c2)C(=O)N([C@H](C)CO)C[C@@H](C)[C@@H](CN(C)C(=O)Nc2cccc4ccccc24)O3)cc1 2.14%
CN1CCN(/N=C2/C(=O)Nc3ccc([N+](=O)[O-])cc32)CC1 72.6%
COc1ccccc1C(=O)NCC(=O)OCC(=O)NNC(=O)c1ccc(Br)cc1 2.31%
CCOC(=O)c1ccc(NNC(C)=O)c([N+](=O)[O-])c1 26.7%
Cc1ccc(S(=O)(=O)NC2CCCCCC2)cc1 10.9%
COc1ccc(OCC(=O)NNC(=O)C2CCC2)cc1 -2.24%
O=C(CNC(=O)Cc1ccccc1)N=Nc1c(O)[nH]c2ccc(Br)cc12 8.32%
O=C(COC(=O)c1cc[n+]([O-])cc1)Nc1ccc(Cl)c(C(F)(F)F)c1 8.49%
COc1ccccc1N(CC(=O)N1CCCCC1)S(=O)(=O)c1ccccc1 13.9%
COc1ccc(Br)cc1CN(C)C(=O)C1CC(=O)N(C2CCCC2)C1 (centres undefined) 8.23%
C[C@H](CO)N1C[C@H](C)[C@@H](CN(C)C(=O)NC2CCCCC2)Oc2ccc(NC(=O)c3ccncc3)cc2C1=O 1.49%
CCCCN(CC)C(=S)Nc1ccc2nc3n(c(=O)c2c1)CCCCC3 5.73%
O=C(O)c1ccc(NS(=O)(=O)c2ccc3c(c2)C(=O)c2cc(S(=O)(=O)Nc4ccc(C(=O)O)cc4)ccc2-3)cc1 18.6%
CCn1c(SCC(=O)c2ccc(Cl)s2)nnc1-c1cccs1 26.9%
Cc1cc(NC(=O)COc2ccccc2C#N)no1 4.54%
COC(=O)C1=C(C)N(Cc2ccccc2)C(=NCCCOC(C)C)N[C@H]1c1ccccc1 10.8%
CCOC(=O)C1C(c2ccc(Cl)cc2)NC(=S)NC1(O)C(F)(F)F (centres undefined) 2.06%
C=CC[C@@H](CC(=O)N[C@H](CO)Cc1ccccc1)C(=O)N[C@@H](COC(=O)[C@@H](CC=C)Cc1ccc(F)cc1)Cc1c[nH]c2ccccc12 5.38%
O=C(c1ccc2c(c1)OCO2)N1CCOCC1 14.4%
C=CC[C@H](CC(=O)NCCO)C(=O)N[C@@H](COC(=O)[C@@H](CC=C)Cc1ccc(F)cc1)Cc1c[nH]c2ccccc12 5.23%
COc1ccc(CCOC2OC(CO)C(OC(=O)/C=C/c3ccc(O)c(OC)c3)C(O[C@H]3O[C@@H](C)[C@H](O)[C@@H](O)[C@H]3O)C2O)cc1O (some centres undefined) 3.08%
COc1ccccc1-c1sc2ccccc2c1C#CC1(O)CCCCC1 6.27%
CC(=O)Nc1ccc(S(=O)(=O)NCC(=O)OCC(=O)c2ccc[nH]2)cc1 7.15%
COc1ccc(CC(=O)N[C@@H]2c3cc(OC)c(OC)cc3C[C@H]2OCc2ccccc2)cc1 16%
CN(c1ccccc1)S(=O)(=O)c1ccc(C(=O)N2CCN(c3ccccc3Cl)CC2)cc1 9.4%
COc1ccc(C)cc1S(=O)(=O)N1CCN(S(=O)(=O)c2cc(C(=O)O)ccc2C)CC1 26.6%
COc1cc2ccccc2cc1C(=O)Nc1ccncc1 17.8%
Cc1cccc(C(=O)OCC(=O)NC(C)C2CC3CCC2C3)c1O (centres undefined) 17.1%
CCn1nc(C(=O)NNS(=O)(=O)c2cc(/C=C/C(=O)O)cc(OC)c2OC)c2ccccc2c1=O 3.49%
COc1cc(OC)c(S(=O)(=O)Nc2ccccc2C(=O)O)cc1S(=O)(=O)Nc1ccccc1C(=O)O 3.5%
CC[C@@]1(C(=O)OC)N[C@H](CN(C)C(C)=O)[C@@H]2C(=O)N(C)C(=O)[C@@H]21 1.97%
CN(C)CCNC(=O)/C(=C/c1cccc([N+](=O)[O-])c1)NC(=O)c1ccccc1 12.9%
CN(C)CCNC(=O)c1[nH]nc2c1CCc1ccccc1-2 3.78%
O=C(N/N=C/c1ccc2c(c1)OCO2)C(=O)N1CCCC1 15%
C[C@@H](CN1CCC[C@H]1CN1C(N)=NC[C@@H]1Cc1ccccc1)N1C[C@@H](Cc2ccccc2)N(CCCC2CCCC2)C1=N 11.4%
Cc1cc(NC(=O)COc2ccc([N+](=O)[O-])cc2)no1 3.47%
Cc1cccc(N(CC(=O)N=Nc2c(O)[nH]c3ccccc23)S(C)(=O)=O)c1C 5.48%
CC(C)(C)NCC(O)COc1cccc2[nH]c(=O)[nH]c12 (centres undefined) 8.82%
O=[N+]([O-])c1cccc(/C=N/Nc2ncc(Br)cn2)c1 25.3%
CC(C)c1ccc(C(=O)OC2CCOC2=O)cc1 (centres undefined) 27.2%
O=C(NCC1CCCO1)c1cc(-c2ccccc2)nc2ccccc12 (centres undefined) -0.29%
O=C(CCN1C(=O)c2ccccc2C1=O)Nc1ccncc1 21.2%
CCn1nnnc1SCC(=O)c1ccc(C)cc1C 12.5%
Cc1ccc(NC(=O)C2CCCN2S(=O)(=O)c2cccc3cccnc23)c(C)c1 (centres undefined) 21.6%
Cc1nc2nc(SCC(=O)c3ccccc3)[nH]c2cc1Br 9.22%
COc1cc(C(=O)OCc2ccc([N+](=O)[O-])cc2)cc(OC)c1OC 14.5%
COc1ccc(NC(=O)CNc2cc(S(=O)(=O)N3CCOCC3)ccc2N2CCOCC2)c(OC)c1 17.1%
CCOC(=O)C1CCN(CC(=O)Nc2ccc(OC)c(S(=O)(=O)N3CCCCC3)c2)CC1 7.12%
Cc1ccsc1C(=O)NCCc1ccco1 7.13%
Cc1cc(C)nc(N/N=C/c2c(C)oc3ccccc23)n1 24.7%
CCOc1ncccc1C(=O)Nc1ccc2c(c1)OCCO2 14.1%
O=C(COc1ccc(Br)cc1F)NCC1(N2CCCCC2)CCCCC1 9.11%
CCOc1ccc(OCC)c(NC(=O)CN(C)S(=O)(=O)c2cccc3nsnc23)c1 41.7%
O=C1c2cccc3cccc(c23)C(=O)N1c1cccc(O)c1 26.1%
O=C(Cc1ccc2c(c1)CCCC2)Nc1ccccc1Cl 6.59%
O=C(CSc1nc2ccccc2c(=O)n1-c1ccccc1F)N1CCOCC1 16.2%
COc1cc(/C=C/C(=O)Nc2ccc(OC)c(S(=O)(=O)N3CCOCC3)c2)ccc1OCC#N 6.14%
O=C(Nc1ccccc1)N1CCN(C(=O)Nc2ccccc2)CC1 7.94%
Cc1ccc(-c2c(C)n([O-])c3c([n+]2=O)CCC3)cc1 22.7%
Cc1ccsc1C(=O)N/N=C/c1ccc([N+](=O)[O-])cc1 53.6%
Cc1ccc(S(=O)(=O)NCC(=O)NNC(=O)c2ccc(Br)cc2)cc1C 15.8%
Cc1ccc(S(=O)(=O)N(C)c2ccc(OCC(=O)OCc3ccc(C#N)cc3)cc2)cc1 5.89%
CC1CCCCC1NC(=O)Cn1cnc2c1c(=O)n(C)c(=O)n2C (centres undefined) 4.33%
